Assay outcomes: PubChem, National Center for Advancing Translational Sciences (NCATS)
AMA1-RON2 inh = qHTS for Inhibitors of AMA1-RON; Towards Development of Antimalarial Drug Lead: Primary Screen | 360,000 tested, 0.2% active | Potency, µM (top dose mostly 58.2 µM), inactives show at the top dose activity change, negative = inhibition, most hits filed as inhibitors | AlphaScreen AMA1-biotinylated RON2 peptide binding | Plasmodium falciparum AMA1 (3D7) - RON2 peptide interaction | AID 720542, 2013;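 further: 0% = vehicle wells and -100% = peptide control; nearly all actives have a fitted effect of over 45% in size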
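AMA1 (3D7) with his tag at 25 nM final met compounds first, then biotinylated RON2 peptide at 25 nM; detection used donor plus acceptor beads, 10 µg/mL apiece, read by AlphaScreen after 30 min at room temperature.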
Pf growth 96h = Primary qHTS for delayed death inhibitors of the malarial parasite plastid, 96 hour incubation. P. falciparum luciferase reporter growth, 96 h. Potency, µM (top dose mostly 28.7 µM), without a hit: top-dose activity change, negative = inhibition, hits mostly inhibitors. 320,000 tested, 6.9% active; further: on the % scale 0 is the no-effect control and ±100 the full control effect
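Luminescence readout: decreased luciferase signal marks inhibited growth of reporter-expressing P. falciparum in infected red cells (2% hematocrit, 0.05% parasitemia final), exposed to compound two generations (96 h, 37 C, 5% CO2).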
NS1 function inh = qHTS Assay for Inhibitors of Influenza NS1 Protein Function. Potency, µM (highest dose often 46.1 µM), without a hit: top-dose activity, positive = more growth. 270,000 tested, 0.4% active; calls by dose curve; further: actives are rising curves; nearly all actives have a fitted effect of over 50% in size
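In this qHTS, NS1 from influenza A is expressed in budding yeast, where it slows growth. Cells are switched from glucose to 2% galactose medium (pH 6.0, -URA), treated with compound, and growth recovery is read at OD600.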
Sm TGR block = qHTS Assay for the Inhibitors of Schistosoma Mansoni Peroxiredoxins; Potency, µM (doses to about 114 µM), inactives show top-dose activity change, negative = inhibition, hits mostly inhibitors; Schistosoma mansoni thioredoxin glutathione reductase (TGR), Q962Y6; 360,000 tested, 3% active; purified TGR, DTNB reduction, TNB absorbance 405 nm; AID 485364, 2010; further: on the % scale 0 is the no-effect control and ±100 the full control effect; nearly all actives have a fitted effect of over 60% in size
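First, TGR (20 nM dispensed) and NADPH were mixed with compound. Second, a 15 min room-temperature incubation followed. Third, further NADPH and then DTNB were added to start the reaction. Finally, TNB absorbance was monitored kinetically.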
Pf growth 48h = Primary qHTS for delayed death inhibitors of the malarial parasite plastid, 48 hour incubation; Potency, µM (doses to about 28.7 µM), inactives show at the highest dose activity change, negative = inhibition, actives largely listed as inhibitors; AID 504832, 2011; 310,000 tested, 5.9% active; P. falciparum luciferase growth in erythrocytes, 48 h; further: on the % scale 0 is the no-effect control and ±100 the full control effect
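Luciferase-expressing parasites in RBCs, 2% Hct / 0.1% parasitemia final; RPMI 1640 + 0.5% Albumax; 37 C, 5% CO2, one generation; luminescence read-out, lower signal = inhibition.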
An asterisk follows results filed as active; u = inconclusive; x = no result given. Hits are enriched below; roughly 11% of the tested compounds scored in any of these assays. Unless noted, the call rests on the fitted dose curve; in most records, active means well fitted curve in the direction sought with a large enough effect; inconclusive means small, poorly fitted or top-dose-only effect, or another doubt; inactive means no such curve, though single readings can be large; an effect the other way counts as inactive or inconclusive. Potency means the concentration at half of the fitted maximal effect.

SMILES	AMA1-RON2 inh	Pf growth 96h	NS1 function inh	Sm TGR block	Pf growth 48h
Cc1ccccc1OCC(=O)NNC(=O)C1CCN(c2ncnc3sc(C)c(C)c23)CC1	37.6%	u	x	10.0%	u
COc1ccc(NC(=O)C(NS(=O)(=O)c2ccc3c(c2)CCCC(=O)N3)C(C)C)c(OC)c1 (stereo unspecified)	x	x	x	-10.4%	x
C=CCN(c1ccccc1)S(=O)(=O)c1cccc(C(=O)NCC(c2cccs2)N2CCOCC2)c1 (stereo unspecified)	40.6%	u	x	-17.0%	10.4µM*
O=c1cc(O)nc(SCc2ccccc2)n1-c1ccc(F)cc1	-7.5%	u	11.7%	-19.1%	2.94µM*
O=[N+]([O-])c1ccc(Cc2ccc([N+](=O)[O-])cc2)cc1	-2.7%	x	x	x	x
Cc1ccc(C)c(N2CCN(C(=O)c3ccc4c(=O)n(CCc5ccccc5)c(=O)[nH]c4c3)CC2)c1	x	x	x	-8.5%	x
COC(=O)NNC(=O)C1CCC(C(=O)NNC(=O)OC)CC1 (stereo unspecified)	-0.4%	u	-6.8%	-8.7%	6.6%
CCOc1ccc(S(=O)(=O)N2CCCCC2)cc1NC(=O)c1cccnc1OCC	2.5%	x	x	x	x
Cn1nc(C(C)(C)C)cc1C(=O)N1CCCCC1c1cc(C(=O)Nc2cccc(C#N)c2)no1 (stereo unspecified)	-15.5%	x	x	x	x
CCN(CC)C1CCN(Cc2c(C(=O)N3CCCCCCC3)nc3ccc(Cl)cn23)C1 (stereo unspecified)	11.9%	11.7µM*	12.8%	-19.4%	u
CC[n+]1c(/C=C/C=C/N(C(C)=O)c2ccccc2)sc2ccccc21	-28.9%	9.28µM*	u	39.8µM*	4.65µM*
Cc1sc2nc(SCCN(C)C)n(-c3ccccc3)c(=O)c2c1-c1ccc(F)cc1	-12.5%	u	17.5%	-16.1%	10.4µM*
Cc1c(NC2=C(Cl)C(=O)N(c3ccccc3Cl)C2=O)c(=O)n(-c2ccccc2)n1C	-2.9%	-24.6%	5.0%	39.8µM*	-6.6%
CC(C)c1ccc(OC(=O)c2ccc3c(=O)n4c(nc3c2)CCC4)cc1	-1.9%	-8.9%	x	5.4%	8.5%
CCC(C)(C)NC(=O)CN(Cc1ccc2c(c1)OCO2)C(=O)CCC(=O)Nc1cc(C)ccn1	-2.6%	4.3%	-5.9%	-4.6%	-14.6%
Cc1cccc(C)c1N1C(=O)c2ccccc2NC(=O)C1C(=O)Nc1ccc2c(c1)OCCO2 (stereo unspecified)	-3.9%	x	x	x	x
c1nc(NC2CCCCC2)c2[nH]cnc2n1	-0.6%	2.3%	0.7%	4.8%	3.9%
CC(C)c1ccc(NC(=O)Cn2nnc(C(=O)NCc3ccco3)c2N)cc1	-6.9%	11.7µM*	-0.5%	-11.3%	28.5%
O=C(NCC1CCCCC1)C12CN(Cc3ccccc3)CC1C(c1cccc([N+](=O)[O-])c1)=NO2 (stereo unspecified)	-4.5%	u	23.4%	-3.1%	1.65µM*
CCCn1c(SC(C)C(=O)NCC2CCCO2)nc2sc3c(c2c1=O)CCC3 (stereo unspecified)	4.6%	u	x	-4.2%	13.1µM*
NS(=O)(=O)c1ccc(CNC(=O)c2cc(=O)[nH]c3ccccc23)cc1	-0.2%	28.7%	5.6%	1.8%	-1.4%
CCCn1c(SCC(=O)N2c3ccccc3CC2C)nnc1-c1ccco1 (stereo unspecified)	18.5%	u	-8.6%	-23.5%	11.7µM*
COc1cc(/C=C2\SC(=S)N(CCC(=O)NCCc3ccccc3)C2=O)cc(OC)c1OC	-2.8%	-0.1%	-11.2%	1.8%	-19.6%
CC(OC(=O)c1oc2ccccc2c1COc1ccccc1)C(=O)NC(N)=O (stereo unspecified)	47.2%	15.3%	11.5%	-2.8%	-12.5%
Cc1ccc(CNS(=O)(=O)c2c(C)nc3sc(C)cn3c2=O)cc1	x	x	x	-6.5%	x
SMILES	AMA1-RON2 inh	Pf growth 96h	NS1 function inh	Sm TGR block	Pf growth 48h
NC(=O)c1cc(Cc2ccccc2)sc1NC(=O)c1ccco1	-0.7%	x	-29.0%	8.9%	50.6%
CNc1nc(Cl)nc2c1ncn2-c1ccccc1	9.5%	x	x	x	x
Cc1ccc(C(=O)N2CCC3(CC2)Oc2ccc(F)cc2C(=O)C32CC(c3ccccc3)=NO2)s1 (stereo unspecified)	-13.1%	10.4µM*	15.2%	5.1%	u
C=CCn1c(=N)n(CC(=O)OC)c2ccccc21	-8.3%	11.7µM*	-4.6%	2.9%	53.1%
Cc1ccc(-n2c(SCC(=O)Nc3cc(S(=O)(=O)N4CCOCC4)ccc3Cl)nc3ccccc3c2=O)cc1	-2.1%	2.94µM*	u	-10.1%	10.4µM*
COc1ccc(CCN2C(=O)CS/C2=N/NC(=O)c2ccccc2F)cc1OC	13.0%	-35.0%	-5.3%	-4.1%	6.2%
COc1ccc(Cn2nnnc2C(c2cc3cc(C)ccc3[nH]c2=O)N2CCOCC2)cc1 (stereo unspecified)	-8.8%	x	-10.1%	-27.4%	-32.8%
C=CCn1cnc2c(c1=O)c1nc3ccccc3nc1n2/N=C/c1cccc(OC)c1OC	-9.2%	-10.1%	u	-9.9%	u
CCOC(=O)Nc1ccc(NCc2ccc(F)cc2)nc1N	47.5%	6.75µM*	u	3.16µM*	13.1µM*
Cc1ccc(/C=C2\C(=O)NC(=S)N(c3ccc(F)cc3)C2=O)s1	13.6%	49.4%	x	u	114.1%
CCc1nc2c(OCC(=O)c3ccc(Cl)cc3Cl)cccn2c1N(C=O)Cc1ccccc1	15.7%	x	x	x	x
Cc1cc(C)n2c(Nc3ccccc3)c(-c3ccccc3)nc2n1	x	x	x	-3.6%	x
CCOc1ccc(CC(=O)Nc2sc(Cc3ccccc3)cc2C(N)=O)cc1OCC	-5.2%	11.7µM*	-5.4%	-13.5%	x
Cc1cccc(CCNC(=O)C2CCC(CNc3c(N4CCCC4)c(=O)c3=O)CC2)c1 (stereo unspecified)	-1.4%	9.28µM*	-4.1%	-2.0%	x
Cc1ccc(SCC(=O)c2ccc(CC(=O)O)s2)cc1	14.7%	120.7%	7.0%	29.9%	50.2%
CC(C)(C)C(=O)NC1=NCCS1	-6.4%	1.47µM*	0.0%	3.6%	9.8%
CC(=O)Nc1ccc(NC(=O)C/C(C)=N/NC(N)=S)cc1	72.3%	1.85µM*	x	-8.8%	u
O=C(NCCCN1CCCC1=O)c1ccc(OCc2ccccc2)cc1	-4.8%	1.3%	0.6%	4.0%	x
O=C(NC1(O)C(=O)c2ccccc2C1=O)c1c(Cl)cccc1Cl	-25.2%	32.6%	-51.1%	-11.6%	2.94µM*
CCOc1cc(/C=C2\CCCC(C(=O)C(F)(F)F)=C2O)ccc1O	8.2%	-4.7%	-13.8%	u	u
O=C(CSc1nnc(CCc2nc3ccccc3[nH]2)n1-c1ccccc1)NCc1ccco1	-1.2%	u	-4.3%	-17.1%	-15.2%
COc1ccc(S(=O)(=O)N2CCCCCC2)cc1NC(=O)Cc1cc(OC)c(OC)c(OC)c1	-0.5%	3.7µM*	15.3%	6.2%	u
C=CCn1c(=N)n(CC(=O)c2ccc(Br)s2)c2ccccc21	1.2%	13.1µM*	-3.4%	-16.0%	11.7µM*
